From PubChem BioAssay AID504550 (Sanford-Burnham Center for Chemical Genomics, 2011)
Some of the results follow. Activity calls are given as the source filed them.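 Rule for the calls: active = mean activation at 20 µM of at least 40%; inactive = the rest.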

Molecular target: Neurotensin receptor type 1 (Homo sapiens) (UniProt P30989)
Assay: beta-arrestin-GFP spots via human NTR1 – imaging, U2OS cells, single concentration, confirmation (AID 504550);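 note: 0% = DMSO without peptide and 100% = 100 nM NTR1 peptide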
Conditions: NTR1-U2OS beta-arrestin-GFP translocation imaging; at 20 µM; hits give high values

Sequence of Neurotensin receptor type 1 (Homo sapiens) (P30989 whole entry, looked up): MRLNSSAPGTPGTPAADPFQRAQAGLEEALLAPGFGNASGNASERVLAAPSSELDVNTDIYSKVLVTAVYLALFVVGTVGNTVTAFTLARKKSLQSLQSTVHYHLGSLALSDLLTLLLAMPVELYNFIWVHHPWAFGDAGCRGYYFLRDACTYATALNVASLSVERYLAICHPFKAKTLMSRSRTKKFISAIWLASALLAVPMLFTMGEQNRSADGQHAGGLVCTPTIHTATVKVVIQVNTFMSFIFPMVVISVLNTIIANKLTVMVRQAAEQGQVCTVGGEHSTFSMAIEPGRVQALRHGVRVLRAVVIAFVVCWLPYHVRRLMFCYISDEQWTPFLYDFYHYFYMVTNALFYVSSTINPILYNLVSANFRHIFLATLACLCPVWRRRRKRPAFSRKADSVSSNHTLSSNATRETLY

| Structure (SMILES) | activation |
| --- | --- |
| O=C1NC(=O)N(CCc2ccc(F)cc2)C(=O)/C1=C/C=C/c1ccccc1 | 43.1% (active) |
| Cc1cccc(N2C(=O)NC(=O)/C(=C\c3cnn(-c4ccccc4)c3)C2=O)c1 | 47.1% (active) |
